# Data reported in the supplement of paper PMC7724964.
# T1: RARA 175-421 Hormone_recep (domain begin residue: 175, domain end residue: 421), P10276
# T1 chain: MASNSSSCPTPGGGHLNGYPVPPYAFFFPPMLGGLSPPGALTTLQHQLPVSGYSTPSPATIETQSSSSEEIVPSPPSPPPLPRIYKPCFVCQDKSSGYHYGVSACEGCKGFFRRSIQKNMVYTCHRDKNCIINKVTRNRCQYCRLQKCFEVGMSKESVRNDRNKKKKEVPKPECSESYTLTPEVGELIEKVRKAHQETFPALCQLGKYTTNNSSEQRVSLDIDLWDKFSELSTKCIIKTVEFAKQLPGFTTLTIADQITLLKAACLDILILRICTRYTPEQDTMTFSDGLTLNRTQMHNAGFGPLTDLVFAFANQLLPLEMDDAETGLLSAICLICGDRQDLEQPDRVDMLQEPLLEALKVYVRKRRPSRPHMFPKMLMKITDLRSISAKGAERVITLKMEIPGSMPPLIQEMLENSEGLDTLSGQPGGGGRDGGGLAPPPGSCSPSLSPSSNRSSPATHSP
# T2: LRP5 340-601 Ldl_recept_b (domain begin residue: 340, domain end residue: 601), O75197
# T2 chain: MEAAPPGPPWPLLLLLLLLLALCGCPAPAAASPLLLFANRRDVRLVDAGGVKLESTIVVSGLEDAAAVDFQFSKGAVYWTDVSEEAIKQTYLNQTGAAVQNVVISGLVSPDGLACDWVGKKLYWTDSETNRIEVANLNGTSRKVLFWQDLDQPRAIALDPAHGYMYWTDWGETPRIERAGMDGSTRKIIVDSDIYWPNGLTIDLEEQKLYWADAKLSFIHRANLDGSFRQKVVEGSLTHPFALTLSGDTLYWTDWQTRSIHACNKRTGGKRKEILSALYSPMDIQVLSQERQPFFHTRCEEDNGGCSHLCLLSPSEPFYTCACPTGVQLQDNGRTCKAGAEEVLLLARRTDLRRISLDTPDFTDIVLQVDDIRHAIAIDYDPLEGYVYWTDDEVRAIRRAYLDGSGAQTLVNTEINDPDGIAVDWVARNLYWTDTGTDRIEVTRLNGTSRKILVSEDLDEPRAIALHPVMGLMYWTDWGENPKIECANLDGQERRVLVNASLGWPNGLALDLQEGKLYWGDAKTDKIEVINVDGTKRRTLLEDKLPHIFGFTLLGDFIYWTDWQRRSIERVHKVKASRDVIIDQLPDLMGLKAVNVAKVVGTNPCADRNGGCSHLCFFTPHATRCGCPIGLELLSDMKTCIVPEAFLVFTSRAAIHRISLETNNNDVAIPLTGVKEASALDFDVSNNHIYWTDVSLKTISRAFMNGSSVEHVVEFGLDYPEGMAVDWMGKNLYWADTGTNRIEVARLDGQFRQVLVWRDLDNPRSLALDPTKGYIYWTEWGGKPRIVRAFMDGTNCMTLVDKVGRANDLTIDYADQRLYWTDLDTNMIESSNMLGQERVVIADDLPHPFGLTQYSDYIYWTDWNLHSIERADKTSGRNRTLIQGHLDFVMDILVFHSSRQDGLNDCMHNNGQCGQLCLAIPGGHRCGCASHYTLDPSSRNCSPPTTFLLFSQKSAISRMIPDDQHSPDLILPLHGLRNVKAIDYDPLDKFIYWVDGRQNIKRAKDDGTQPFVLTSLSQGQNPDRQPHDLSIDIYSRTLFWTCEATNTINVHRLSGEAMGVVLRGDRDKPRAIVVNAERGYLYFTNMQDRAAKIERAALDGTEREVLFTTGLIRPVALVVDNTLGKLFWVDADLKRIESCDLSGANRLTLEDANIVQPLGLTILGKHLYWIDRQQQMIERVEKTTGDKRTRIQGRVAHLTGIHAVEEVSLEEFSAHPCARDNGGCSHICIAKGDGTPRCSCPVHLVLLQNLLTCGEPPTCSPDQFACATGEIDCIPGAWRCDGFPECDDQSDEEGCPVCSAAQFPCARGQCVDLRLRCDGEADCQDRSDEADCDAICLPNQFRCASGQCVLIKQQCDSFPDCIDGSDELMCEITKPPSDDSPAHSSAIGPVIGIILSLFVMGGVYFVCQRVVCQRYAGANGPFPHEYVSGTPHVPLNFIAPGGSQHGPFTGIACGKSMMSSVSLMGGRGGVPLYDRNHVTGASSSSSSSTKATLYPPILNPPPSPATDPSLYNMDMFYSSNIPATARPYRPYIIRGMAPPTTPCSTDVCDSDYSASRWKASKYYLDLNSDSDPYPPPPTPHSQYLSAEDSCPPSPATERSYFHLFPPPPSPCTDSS
# T3: LBR 1-67 LBR_tudor (domain begin residue: 1, domain end residue: 67), Q14739
# T3 chain: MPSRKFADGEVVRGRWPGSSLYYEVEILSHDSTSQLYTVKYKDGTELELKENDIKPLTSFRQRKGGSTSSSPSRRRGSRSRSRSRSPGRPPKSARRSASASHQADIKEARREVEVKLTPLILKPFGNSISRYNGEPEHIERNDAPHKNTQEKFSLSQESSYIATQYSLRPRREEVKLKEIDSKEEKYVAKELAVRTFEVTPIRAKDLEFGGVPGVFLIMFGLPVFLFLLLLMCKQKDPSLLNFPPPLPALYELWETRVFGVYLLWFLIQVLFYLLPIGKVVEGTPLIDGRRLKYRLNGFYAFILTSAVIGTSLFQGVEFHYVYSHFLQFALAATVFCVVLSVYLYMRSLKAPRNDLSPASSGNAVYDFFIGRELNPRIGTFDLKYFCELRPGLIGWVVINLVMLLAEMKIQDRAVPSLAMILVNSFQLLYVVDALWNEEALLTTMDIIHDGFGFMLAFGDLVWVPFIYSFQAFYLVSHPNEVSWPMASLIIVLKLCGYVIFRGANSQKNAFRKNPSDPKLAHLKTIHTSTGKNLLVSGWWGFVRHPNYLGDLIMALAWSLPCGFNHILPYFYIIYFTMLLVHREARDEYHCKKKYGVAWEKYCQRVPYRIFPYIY
# T4: IRS1 157-267 IRS (domain begin residue: 157, domain end residue: 267), P35568
# T4 chain: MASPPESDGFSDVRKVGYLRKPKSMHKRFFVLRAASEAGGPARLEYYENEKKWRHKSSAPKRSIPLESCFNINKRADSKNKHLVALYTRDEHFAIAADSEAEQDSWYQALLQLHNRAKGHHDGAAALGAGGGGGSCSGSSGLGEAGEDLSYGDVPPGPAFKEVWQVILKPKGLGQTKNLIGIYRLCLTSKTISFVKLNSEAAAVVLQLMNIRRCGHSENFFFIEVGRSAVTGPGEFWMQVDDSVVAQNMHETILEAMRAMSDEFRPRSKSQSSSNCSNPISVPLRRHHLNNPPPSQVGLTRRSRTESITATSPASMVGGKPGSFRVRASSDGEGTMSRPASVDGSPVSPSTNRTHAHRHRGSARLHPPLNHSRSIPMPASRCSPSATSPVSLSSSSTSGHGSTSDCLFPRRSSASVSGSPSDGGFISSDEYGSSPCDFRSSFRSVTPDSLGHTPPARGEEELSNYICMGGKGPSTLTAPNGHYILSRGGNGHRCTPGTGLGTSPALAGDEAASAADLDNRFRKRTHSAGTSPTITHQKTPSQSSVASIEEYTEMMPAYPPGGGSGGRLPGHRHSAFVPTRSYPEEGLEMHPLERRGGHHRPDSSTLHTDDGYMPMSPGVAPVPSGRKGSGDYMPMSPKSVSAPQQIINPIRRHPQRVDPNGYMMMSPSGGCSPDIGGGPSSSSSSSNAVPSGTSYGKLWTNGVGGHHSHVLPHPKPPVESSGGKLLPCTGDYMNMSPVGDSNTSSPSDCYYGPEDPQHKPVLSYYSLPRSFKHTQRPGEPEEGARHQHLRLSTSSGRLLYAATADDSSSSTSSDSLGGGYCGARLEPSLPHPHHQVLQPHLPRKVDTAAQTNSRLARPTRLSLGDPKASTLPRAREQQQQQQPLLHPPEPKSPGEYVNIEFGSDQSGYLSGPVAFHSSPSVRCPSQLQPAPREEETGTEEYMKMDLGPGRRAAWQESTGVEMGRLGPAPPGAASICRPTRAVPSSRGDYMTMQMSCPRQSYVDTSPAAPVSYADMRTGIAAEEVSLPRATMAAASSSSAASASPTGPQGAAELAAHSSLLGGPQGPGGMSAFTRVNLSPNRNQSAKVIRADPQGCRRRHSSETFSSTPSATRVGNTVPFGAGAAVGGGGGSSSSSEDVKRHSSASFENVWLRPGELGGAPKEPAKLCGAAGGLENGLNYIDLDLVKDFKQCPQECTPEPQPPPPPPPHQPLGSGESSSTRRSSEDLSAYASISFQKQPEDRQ
# Molecular target: KARS 71-214 tRNA_anti-codon (domain begin residue: 71, domain end residue: 214), Q15046
# Experiment: phage ELISA signal ratio (GST-PRM binding over GST background); higher = stronger binding of peptide-phage to the PRM
# Outline: (§1)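 An M13 phage library with randomized hexadecapeptides on the gene-8 major coat protein, each peptide lacking cysteine and flanked by glycine, was selected for five rounds against human peptide recognition domains fused to the C-terminus of glutathione S-transferase (GST) and expressed in 96-well plates. Approximately 48 clones from rounds 4 and 5 went to phage ELISA. The reported value is the ELISA signal on the GST-domain fusion over the signal on GST alone, and positive clones were sequenced.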
# Chain of KARS 71-214 tRNA_anti-codon (domain begin residue: 71, domain end residue: 214), Q15046 (Q15046 whole entry, looked up, tested part not stated): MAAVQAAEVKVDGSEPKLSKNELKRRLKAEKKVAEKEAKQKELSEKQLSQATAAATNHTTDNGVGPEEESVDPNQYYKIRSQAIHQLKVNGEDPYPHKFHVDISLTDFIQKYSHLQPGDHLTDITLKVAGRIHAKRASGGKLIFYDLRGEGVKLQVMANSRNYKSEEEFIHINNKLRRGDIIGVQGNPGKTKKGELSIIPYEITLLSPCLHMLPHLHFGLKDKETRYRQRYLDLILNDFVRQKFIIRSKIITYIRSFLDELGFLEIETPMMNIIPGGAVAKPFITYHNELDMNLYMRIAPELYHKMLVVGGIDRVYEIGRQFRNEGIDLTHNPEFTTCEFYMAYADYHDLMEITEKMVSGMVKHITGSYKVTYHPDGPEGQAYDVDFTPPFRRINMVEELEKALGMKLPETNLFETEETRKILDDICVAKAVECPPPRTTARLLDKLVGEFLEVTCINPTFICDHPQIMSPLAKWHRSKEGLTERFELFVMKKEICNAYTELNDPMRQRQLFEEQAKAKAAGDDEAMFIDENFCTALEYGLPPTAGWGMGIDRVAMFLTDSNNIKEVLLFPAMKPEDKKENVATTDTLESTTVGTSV
row,Binder,phage ELISA signal ratio
1,EQWEIEWLEHFNTYWE,17.2

# Molecular target: KDM6A 1-520 TPR_8 (domain begin residue: 1, domain end residue: 520), O15550
# Experiment: as above
# Outline: as §1
# Chain of KDM6A 1-520 TPR_8 (domain begin residue: 1, domain end residue: 520), O15550 (O15550 whole entry): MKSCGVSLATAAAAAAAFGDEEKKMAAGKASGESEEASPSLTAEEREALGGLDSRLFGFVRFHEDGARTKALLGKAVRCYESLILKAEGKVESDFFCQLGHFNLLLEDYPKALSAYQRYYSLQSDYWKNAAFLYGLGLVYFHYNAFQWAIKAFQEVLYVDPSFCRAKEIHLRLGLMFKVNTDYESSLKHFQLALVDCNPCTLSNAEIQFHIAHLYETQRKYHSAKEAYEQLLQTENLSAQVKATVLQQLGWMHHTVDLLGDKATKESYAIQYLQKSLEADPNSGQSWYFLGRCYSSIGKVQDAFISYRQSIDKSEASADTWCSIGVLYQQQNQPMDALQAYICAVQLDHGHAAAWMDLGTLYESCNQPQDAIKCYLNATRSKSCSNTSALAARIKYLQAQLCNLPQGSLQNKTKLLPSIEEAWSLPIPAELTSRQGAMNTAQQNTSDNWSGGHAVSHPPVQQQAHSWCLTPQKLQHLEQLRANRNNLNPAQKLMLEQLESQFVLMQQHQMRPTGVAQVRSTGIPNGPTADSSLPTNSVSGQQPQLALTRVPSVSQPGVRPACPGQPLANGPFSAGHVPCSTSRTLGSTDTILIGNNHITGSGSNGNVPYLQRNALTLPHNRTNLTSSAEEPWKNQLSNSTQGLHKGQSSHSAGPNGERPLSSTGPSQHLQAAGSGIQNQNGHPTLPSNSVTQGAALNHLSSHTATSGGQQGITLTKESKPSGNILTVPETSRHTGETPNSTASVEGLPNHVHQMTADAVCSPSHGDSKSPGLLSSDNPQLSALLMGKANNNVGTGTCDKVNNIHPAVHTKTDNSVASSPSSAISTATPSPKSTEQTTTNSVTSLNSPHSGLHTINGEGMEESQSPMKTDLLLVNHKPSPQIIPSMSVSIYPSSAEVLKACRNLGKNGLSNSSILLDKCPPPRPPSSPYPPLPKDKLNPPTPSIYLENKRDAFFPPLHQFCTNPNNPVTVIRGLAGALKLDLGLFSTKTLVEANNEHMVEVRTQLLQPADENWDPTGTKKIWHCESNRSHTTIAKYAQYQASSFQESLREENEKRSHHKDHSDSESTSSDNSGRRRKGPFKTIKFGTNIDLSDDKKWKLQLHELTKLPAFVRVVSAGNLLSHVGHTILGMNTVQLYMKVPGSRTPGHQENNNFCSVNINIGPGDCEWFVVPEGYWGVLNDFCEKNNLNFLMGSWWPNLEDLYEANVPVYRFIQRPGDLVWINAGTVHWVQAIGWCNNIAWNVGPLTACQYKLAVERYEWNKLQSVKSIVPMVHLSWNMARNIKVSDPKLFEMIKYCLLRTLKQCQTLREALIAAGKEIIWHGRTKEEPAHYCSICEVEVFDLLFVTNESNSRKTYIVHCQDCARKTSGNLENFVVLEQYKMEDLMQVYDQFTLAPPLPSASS
row,Binder,phage ELISA signal ratio
1,YMEMVWDTIQIQPPQD,6.38
2,WAEELYHSTQWLGVTE,5.83
3,YHWDNLLEPTIQTYMG,7.69
4,WGWDDIPALQEMKPTN,7.16
5,NYIEHMYDSMMYGSMT,8.78
6,VEVDYFNSMYEAMSFM,4.78
7,WSWPDLDVVQDMIVAE,5.09
8,SPNVVEYPDWFMWAIE,7.87
9,MDMIWDQILPDQFLSK,6.37

# Molecular target: KPNB1 1-876 IBN_N+Arm (domain begin residue: 1, domain end residue: 876), Q14974
# Experiment: as above
# Outline: as §1
# Chain of KPNB1 1-876 IBN_N+Arm (domain begin residue: 1, domain end residue: 876), Q14974 (Q14974 whole entry): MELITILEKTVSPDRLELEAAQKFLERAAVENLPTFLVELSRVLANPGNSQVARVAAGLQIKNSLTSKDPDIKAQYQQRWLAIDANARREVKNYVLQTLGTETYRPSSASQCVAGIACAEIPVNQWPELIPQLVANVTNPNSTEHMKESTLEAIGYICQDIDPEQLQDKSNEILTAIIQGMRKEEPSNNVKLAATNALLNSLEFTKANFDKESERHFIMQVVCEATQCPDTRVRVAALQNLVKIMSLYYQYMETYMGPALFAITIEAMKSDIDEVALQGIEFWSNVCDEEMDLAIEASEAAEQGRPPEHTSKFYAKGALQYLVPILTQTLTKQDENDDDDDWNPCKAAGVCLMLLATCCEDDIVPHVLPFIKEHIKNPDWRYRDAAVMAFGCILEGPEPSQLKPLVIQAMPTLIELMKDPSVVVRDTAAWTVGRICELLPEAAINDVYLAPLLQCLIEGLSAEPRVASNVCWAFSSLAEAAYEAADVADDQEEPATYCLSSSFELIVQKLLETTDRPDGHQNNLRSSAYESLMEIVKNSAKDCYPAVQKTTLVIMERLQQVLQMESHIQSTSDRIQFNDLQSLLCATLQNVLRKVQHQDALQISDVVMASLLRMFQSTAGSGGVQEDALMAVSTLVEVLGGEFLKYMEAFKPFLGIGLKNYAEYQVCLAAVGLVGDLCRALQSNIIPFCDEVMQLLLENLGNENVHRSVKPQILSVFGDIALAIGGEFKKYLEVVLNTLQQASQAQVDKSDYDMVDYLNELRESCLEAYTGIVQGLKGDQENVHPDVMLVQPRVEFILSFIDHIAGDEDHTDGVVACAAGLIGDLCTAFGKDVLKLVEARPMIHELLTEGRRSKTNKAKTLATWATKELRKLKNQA
row,Binder,phage ELISA signal ratio
1,PHEFQWALWPSGVFVF,14
2,YDFGPFMGVGAPSFQF,9.88
3,WQMWTPLGDLDQIYTF,16.1
4,LDWVSMFEDNSSQFSV,17.2

# Molecular target: HSPA9 438-651 HSP70 (domain begin residue: 438, domain end residue: 651), P38646
# Experiment: as above
# Outline: as §1
# Chain of HSPA9 438-651 HSP70 (domain begin residue: 438, domain end residue: 651), P38646 (P38646 whole entry): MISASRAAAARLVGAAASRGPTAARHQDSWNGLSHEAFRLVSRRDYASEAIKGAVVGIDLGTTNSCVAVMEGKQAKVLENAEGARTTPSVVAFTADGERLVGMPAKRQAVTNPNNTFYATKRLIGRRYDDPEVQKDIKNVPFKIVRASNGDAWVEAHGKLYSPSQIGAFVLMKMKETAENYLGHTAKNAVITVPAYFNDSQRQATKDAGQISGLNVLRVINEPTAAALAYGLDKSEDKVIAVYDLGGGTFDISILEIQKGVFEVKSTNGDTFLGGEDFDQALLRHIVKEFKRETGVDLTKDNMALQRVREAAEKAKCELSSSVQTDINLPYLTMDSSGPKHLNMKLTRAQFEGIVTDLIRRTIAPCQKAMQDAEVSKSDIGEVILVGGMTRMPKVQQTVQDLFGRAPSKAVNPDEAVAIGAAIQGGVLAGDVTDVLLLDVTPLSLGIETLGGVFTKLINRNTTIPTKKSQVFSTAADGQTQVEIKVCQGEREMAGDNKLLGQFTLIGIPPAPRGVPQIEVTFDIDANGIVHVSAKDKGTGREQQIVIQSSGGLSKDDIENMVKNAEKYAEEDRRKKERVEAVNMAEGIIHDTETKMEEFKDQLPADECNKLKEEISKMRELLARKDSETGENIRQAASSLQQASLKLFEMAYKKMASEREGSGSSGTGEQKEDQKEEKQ
row,Binder,phage ELISA signal ratio
1,STEFFYDWGYWEQMIE,19.8
2,TFSMHRDEFQMLLNMM,23.3
3,DLQQWIIDFYIHSMET,20.6
4,TYYLDPFAWEYLQAEY,20.2
5,PYGLTAEGYERFLWLV,28
6,VITMDQSQWDDVMFWL,27.3

# Molecular target: T1, RARA 175-421 Hormone_recep (domain …
# Experiment: as above
# Outline: as §1
row,Binder,phage ELISA signal ratio
1,STEFFYDWGYWEQMIE,9.16

# Molecular target: T2, LRP5 340-601 Ldl_recept_b (domain begin …
# Experiment: as above
# Outline: as §1
row,Binder,phage ELISA signal ratio
1,EWSSNEWWDAYSAMTV,7.31

# Molecular target: KMT2C 1055-1137 PHD (domain begin residue: 1055, domain end residue: 1137)
# Experiment: as above
# Outline: as §1
row,Binder,phage ELISA signal ratio
1,DNYMESMYEAMGDPKK,6.88
2,FETLEVIPGLGEFFKQ,6.9

# Molecular target: T3, LBR 1-67 LBR_tudor (domain begin …
# Experiment: as above
# Outline: as §1
row,Binder,phage ELISA signal ratio
1,YGWETIWDTFPVDMPA,3.69
2,PFTAFFVMMEWVQVPK,2.52
3,QQQKHPNFALHYHQDQ,6.64

# Molecular target: MAD2L1 2-205 HORMA (domain begin residue: 2, domain end residue: 205), Q13257
# Experiment: as above
# Outline: as §1
# Chain of MAD2L1 2-205 HORMA (domain begin residue: 2, domain end residue: 205), Q13257 (Q13257 whole entry): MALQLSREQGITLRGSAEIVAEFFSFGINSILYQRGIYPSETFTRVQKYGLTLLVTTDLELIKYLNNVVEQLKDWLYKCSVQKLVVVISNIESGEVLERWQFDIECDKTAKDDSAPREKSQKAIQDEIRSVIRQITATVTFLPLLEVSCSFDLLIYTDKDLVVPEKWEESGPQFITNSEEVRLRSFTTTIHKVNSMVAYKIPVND
row,Binder,phage ELISA signal ratio
1,SGEWFKLPSFDEPRKG,6.3

# Molecular target: KMT2C 995-1055 PHD (domain begin residue: 995, domain end residue: 1055)
# Experiment: as above
# Outline: as §1
row,Binder,phage ELISA signal ratio
1,VKTPVEDWKYLTFYYI,6.07

# Molecular target: T4, IRS1 157-267 IRS (domain begin residue: …
# Experiment: as above
# Outline: as §1
row,Binder,phage ELISA signal ratio
1,IWTWEYNPHYEIIHDM,18.6
